± gives the standard deviation.
Key:
Conditions in all cases: modulator concentration 10 µM
[1] = test system: RAW-Dual (murine macrophage reporter line); test: NF-kB reporter (SEAP) activity fold change vs agonist alone; higher = enhanced NF-kB activity
Outline: (§1)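 In 384-well plates holding 50 000 RAW-Dual murine macrophage reporter cells per well, compound at 10 μM final was pre-incubated for 1 hour at 37 °C, after which a PRR agonist was added overnight. Supernatant SEAP read with QUANTI-Blue at 620 nm absorbance reported NF-κB, and Lucia luciferase read with QUANTI-Luc luminescence reported IRF. Fold change values come from dividing each reporter signal by the mean of agonist-only control wells on the same plate, averaged over replicate plates with propagated errors.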

[2] = test system: RAW-Dual (murine macrophage reporter line); test: IRF reporter (Lucia luciferase) activity fold change vs agonist alone; higher = enhanced IRF activity
Outline: as §1

[3] = test system: RAW-Dual (murine macrophage reporter line); test: viability score (confluency relative to resting cells, overnight) (fraction); higher = more viable, active = viable (0.7 or more)
Outline: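 RAW-Dual macrophages in 384-well plates were treated overnight with compound at 10 μM final. IncuCyte imaging recorded confluency, and IncuCyte software built two confluency masks across every imaged well. The viability score expresses confluency relative to resting cells and was judged against a cutoff, which a compound met only if both masks exceeded 70% of resting cells.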

[4] = agonist: CpG ODN 1826 0.5 ug/mL

SMILES | NF-kB reporter [1, 4] | NF-kB reporter ([1]; agonist: LPS 0.1 ug/mL) | NF-kB reporter ([1]; agonist: MPLA […]) | IRF reporter ([2]; agonist: 3'3'-cGAMP 10 ug/mL) | IRF reporter ([2]; agonist: LPS 0.1 ug/mL) | IRF reporter ([2]; agonist: MPLA […]) | viability score [3]
CC1=C(C(=O)OCc2ccc3c(c2)OCO3)C(c2ccc(Cl)c(Cl)c2)NC(=O)N1 (configuration not stated) | 1.04 ± 0.17 | 1.13 ± 0.083 | 1.11 ± 0.1 | 0.458 ± 0.025 | 0.712 ± 0.093 | 0.772 ± 0.15 | 1.01 (active)
OCC(S)CS (configuration not stated) | 0.949 ± 0.072 | 0.909 ± 0.059 | 0.988 ± 0.023 | 0.336 ± 0.034 | 0.84 ± 0.07 | 0.912 ± 0.081 | 0.994 (active)
O=[N+]([O-])c1ccccc1S(=O)(=O)NCc1ccc2c(c1)OCO2 | 1 ± 0.088 | 0.988 ± 0.075 | 0.937 ± 0.092 | 0.89 ± 0.028 | 1.05 ± 0.14 | 1.09 ± 0.2 | 1.03 (active)
COc1ccc(C=NNC(=O)CSc2nnc(-c3ccncc3)n2-c2ccccc2)cc1OC | 1.05 ± 0.12 | 1 ± 0.1 | 0.962 ± 0.034 | 0.954 ± 0.05 | 1.04 ± 0.07 | 1.01 ± 0.12 | 0.998 (active)
Cc1c(NC(=S)NC(=O)c2ccccc2[N+](=O)[O-])cccc1-c1nc2ccccc2s1 | 1.09 ± 0.087 | 1.07 ± 0.073 | 0.933 ± 0.064 | 0.88 ± 0.021 | 1.47 ± 0.2 | 1.07 ± 0.2 | 1.02 (active)
CCCCCCC=CCCCCCCCc1cccc(O)c1C(=O)O | 0.897 ± 0.067 | 0.987 ± 0.069 | 0.96 ± 0.029 | 0.774 ± 0.043 | 0.991 ± 0.12 | 1.06 ± 0.14 | 1 (active)
O=C(c1ccccc1)c1ccc2n1CCC2C(=O)O (configuration not stated) | 0.921 ± 0.13 | 1.09 ± 0.14 | 0.895 ± 0.073 | 0.94 ± 0.048 | 1.15 ± 0.26 | 1.04 ± 0.16 | 0.996 (active)
NC(=O)c1cc2ccccc2oc1=NCc1ccccc1 | 0.907 ± 0.09 | 1.06 ± 0.067 | 0.91 ± 0.1 | 0.946 ± 0.023 | 1.16 ± 0.16 | 1.07 ± 0.22 | 1.01 (active)
CCSc1nc(-c2cccs2)cc(C(F)(F)F)c1C#N | 0.77 ± 0.078 | 1.05 ± 0.069 | 1.66 ± 0.063 | 0.904 ± 0.13 | 1.18 ± 0.12 | 1.9 ± 0.25 | 0.999 (active)
COCC(=O)N1CCC2(CC1)NC(=O)N(Cc1ccc(Cl)cc1)C2=O | 0.764 ± 0.18 | 1.05 ± 0.075 | 1.05 ± 0.091 | 0.995 ± 0.05 | 1.02 ± 0.12 | 1.15 ± 0.28 | 1 (active)
O=C(C(c1ccccc1)c1ccccc1)N1CCC(n2nccn2)CC1 | 1 ± 0.054 | 1.09 ± 0.13 | 0.904 ± 0.063 | 0.989 ± 0.053 | 1.25 ± 0.078 | 1.16 ± 0.12 | 0.999 (active)
C=CCNC(=O)CN(Cc1ccccc1)S(=O)(=O)c1ccc(OC)c(OC)c1 | 0.684 ± 0.4 | 0.886 ± 0.078 | 0.946 ± 0.089 | 0.916 ± 0.029 | 1.11 ± 0.14 | 1.13 ± 0.17 | 1.04 (active)
Cc1cc(C)c2c(c1)[C@@H](N(Cc1cc(C(F)(F)F)cc(C(F)(F)F)c1)c1nnn(C)n1)CCCN2C[C@H]1CC[C@H](C(=O)O)CC1 | 0.717 ± 0.054 | 0.861 ± 0.097 | 1.08 ± 0.036 | 0.985 ± 0.058 | 0.955 ± 0.033 | 1.09 ± 0.14 | 1.01 (active)
O=C(Cc1ccc(NC(=O)c2ccc(OC(F)(F)F)cc2)cc1)NCC(F)(F)F | 1.22 ± 0.094 | 1.04 ± 0.12 | 0.994 ± 0.031 | 0.984 ± 0.055 | 1.03 ± 0.077 | 1.04 ± 0.18 | 0.999 (active)
Nc1ncn(C2OC(CO)C(O)C2O)c(=O)n1 (configuration not stated) | 2.76 ± 0.66 | 1.35 ± 0.075 | 4.3 ± 0.27 | 0.541 ± 0.026 | 0.728 ± 0.099 | 0.714 ± 0.085 | 0.808 (active)
CCCOc1cccc(C(=O)Nc2scc(-c3ccccc3)c2C(=O)OC(C)C)c1 | 1.79 ± 0.35 | 1.24 ± 0.16 | 2.23 ± 0.46 | 0.635 ± 0.056 | 0.66 ± 0.22 | 0.65 ± 0.041 | 0.883 (active)
O=C(NCCSC1CCOCC1)c1ccc(Cl)s1 | 1.21 ± 0.069 | 0.992 ± 0.1 | 1.02 ± 0.036 | 0.898 ± 0.055 | 1.03 ± 0.054 | 1.13 ± 0.14 | 1 (active)
CC(C)Oc1ccc(C(=O)N2CCC(c3ccccc3)S(=O)(=O)CC2)cc1 (configuration not stated) | 0.906 ± 0.061 | 1.07 ± 0.098 | 0.876 ± 0.049 | 0.928 ± 0.049 | 1.13 ± 0.069 | 1.09 ± 0.092 | 0.992 (active)
CC(C)(C)c1cc(C=NO)c(C(C)(C)C)s1 | 0.48 ± 0.028 | 1.03 ± 0.063 | 0.985 ± 0.061 | 0.6 ± 0.02 | 1.13 ± 0.074 | 0.746 ± 0.22 | 0.0422 (inactive)
COc1ccc(CCNCC(O)COc2cccc(C)c2)cc1OC.Cl (configuration not stated) | 0.68 ± 0.16 | 1.15 ± 0.057 | 1.06 ± 0.099 | 0.824 ± 0.029 | 1.19 ± 0.14 | 1.43 ± 0.25 | 0.985 (active)
Nc1ccc(S(N)(=O)=O)cc1 | 1.1 ± 0.094 | 0.993 ± 0.069 | 1 ± 0.088 | 1.22 ± 0.27 | 0.933 ± 0.038 | 0.904 ± 0.072 | 0.994 (active)
O=C(C=Cc1ccccc1)c1ccc(OC2OC(CO)C(O)C(O)C2O)cc1O (configuration not stated) | 1.18 ± 0.068 | 1.03 ± 0.082 | 0.94 ± 0.07 | 1.02 ± 0.039 | 1.32 ± 0.087 | 1.2 ± 0.17 | 0.986 (active)
Cc1n[nH]c(C)c1CCC(=O)NC1CCC(F)(F)CC1 | 0.921 ± 0.068 | 1.04 ± 0.12 | 0.879 ± 0.048 | 0.955 ± 0.062 | 1.18 ± 0.094 | 1.03 ± 0.28 | 1.02 (active)
CC1CN(C2=NC(=O)C(=Cc3ccc(-c4ccccc4Cl)o3)S2)CC(C)O1 (configuration not stated) | 0.495 ± 0.054 | 0.841 ± 0.053 | 0.943 ± 0.089 | 0.813 ± 0.053 | 1.34 ± 0.12 | 1.44 ± 0.15 | 1.02 (active)
Brc1ccc2ncnc(NCc3ccco3)c2c1 | 0.856 ± 0.14 | 1.98 ± 0.16 | 2.54 ± 0.3 | 0.373 ± 0.021 | 0.647 ± 0.12 | 0.7 ± 0.12 | 0.996 (active)
c1ccc2sc(SCCCCSc3nc4ccccc4s3)nc2c1 | 1.11 ± 0.087 | 1.02 ± 0.1 | 0.938 ± 0.035 | 0.953 ± 0.14 | 1.06 ± 0.1 | 0.977 ± 0.17 | 0.998 (active)
